# Data reported in PubChem BioAssay AID651812 (National Center for Advancing Translational Sciences (NCATS), 2012).
# Hit rate of the full screen: of about 2,100 compounds, about 650 (31%) were called active. Inconclusive results (about 16%) are left out. Calls come from the whole dose curve; as a rule, active = well fitted inhibition curve with a large enough effect; inconclusive = small, poorly fitted or top-dose-only effect; inactive = flat fitted curve, though single readings scatter. Some of the results follow. Where a call stands in place of a potency, no number is given.
# Test: qHTS for inhibitors of Vif-A3G interactions: Cherry picks; note: nearly all actives have a fitted effect of over 80% in size
# Conditions: HeLa A3G-eYFP + Vif (tagged APOBEC3G with the HIV-1 protein that degrades it), 24 h; Potency: eYFP fluorescence increase; series mostly up to 36.9 µM
# Procedure, shortened: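 Cherry-picked compounds tested at several concentrations on A3G-eYFP/Vif HeLa cells for 24 hours; loss of Vif-driven degradation read as eYFP fluorescence by cytometric plate imaging, 488 nm excitation, 500-530 nm emission.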
# Potency is the fitted concentration of half-maximal effect.
row,SMILES,Potency
1,COc1cc(C(=O)NCCOc2cc(C)cc(C)c2)c(Br)c(OC)c1OC,inactive
2,CCn1c2ccccc2c2c3ncc4cccn4c3ccc21,23.1 µM (active)
3,O=C1OC(/C(=C\Nc2cc(Cl)ccc2O)[N+](=O)[O-])c2ccccc21 (stereo not drawn),inactive
4,COc1cc(C(=O)Nc2ccc3ccccc3c2)cc(OC)c1OC,inactive
5,Cc1ccc(CNC(=O)c2cccc3c2C(=O)c2ccc(N4CCC(C)CC4)cc2S3(=O)=O)cc1,20.6 µM (active)
6,C/C(=N\Nc1nccnc1Cl)c1ccc(Cl)c(Cl)c1,inactive
7,CNC(=O)C(Sc1nc(C)nc2c1oc1ccccc12)C(C)=O (stereo not drawn),inactive
8,Nc1nc2n[nH]nc2c(=O)[nH]1,inactive
9,C/C(=N\NC(N)=S)C12CC3CC(CC(C3)C1)C2,inactive
10,CN1C(=O)N(C)c2ccc(C=O)c3cccc1c23,inactive
11,COc1ccc(NC(=O)C2Cc3c(-c4cccc(NC(C)=O)c4)ccnc3O2)cn1 (stereo not drawn),inactive
12,Cc1ccc(S(=O)(=O)N2CCN(C(=O)CSC(=S)N3CCCC3)CC2)c(C)c1,inactive
13,Cc1c(C)n(Cc2ccccc2)c2ccc(C(=O)NCc3ccco3)cc12,inactive
14,CCOC(=O)c1ccc(NC(=O)CSc2nc(-c3ccc(OC)cc3)cc(C(F)(F)F)c2C#N)cc1,20.6 µM (active)
15,CN(C)c1ccc(/C=C/c2cc(/C=C/c3ccc(N(C)C)cc3)c3ccccc3n2)cc1,6.51 µM (active)
16,CCN1/C(=C/c2cccc[n+]2C)Sc2ccc(OC)cc21,16.4 µM (active)
17,CCOc1ccc(/C=N/NC(=O)c2cc3c(OC)cc(OC)c(OC)c3[nH]2)cc1,inactive
18,O=C(Nc1ccc(Cl)cc1)Nc1ccon1,inactive
19,COc1ccccc1/C=C/C=N/NC(=O)c1cc(-c2ccc(C)o2)[nH]n1,inactive
20,CN(C)c1ccc(/C=C/c2ccnc3ccc(N)cc23)cc1,18.4 µM (active)
21,COc1ccc2c(c1)/C(=C/c1cc(OC)c(OC)c(OC)c1)C(=O)N2,inactive
22,COc1ccc2nc(Nc3nc(CSc4ccc(C)cc4)cc(=O)[nH]3)nc(C)c2c1,inactive
23,Cc1nnc(NC(=O)CSc2nc(C(C)C)nc3ccccc23)s1,inactive
24,CCN(CC)C(=O)c1ccc(/C=C/c2c[nH]c3ccccc23)[n+](C)c1,18.4 µM (active)
25,N=C1C(c2nc3ccccc3[nH]2)=C(O)CN1c1ccccc1,inactive

row,SMILES,Potency
1,COc1cc(OC)cc(C(=O)N2CC(=O)Nc3ccccc32)c1,inactive
2,O=c1c[n+]([O-])c2ccccc2n1OCc1c(F)cccc1F,inactive
3,CCCOc1ccc(C(=O)Nc2cccc(NC(=O)c3ccc(Cl)cc3Cl)c2)cc1,10.3 µM (active)
4,CCCCN(C)CC(O)Cn1cc(/C=C/C(=O)c2cccs2)c2ccccc21 (stereo not drawn),20.6 µM (active)
5,COc1ccccc1Nc1c2c(nc3ccc(NC(=O)c4ccc(N(C)C)cc4)cc13)CCCC2,inactive
6,C=C1C(=O)O[C@@H]2[C@H]1[C@@H](OC(=O)/C(C)=C/C)C/C(C)=C\C(=O)/C=C(\C)[C@@H]2O,inactive
7,COc1ccc(C(=O)N/N=C/c2cc(Br)ccc2O)cc1OC,inactive
8,CN(C)c1ccc(/C=C/c2ccnc3c(Cl)ccc(Cl)c23)cc1,9.2 µM (active)
9,O=C(NC(=S)Nc1ccc(-c2ccccc2)cc1)c1ccccc1,inactive
10,CCOC(=O)c1cc(-c2ccccc2)sc1NC(=S)Nc1cc(C)ccn1,10.3 µM (active)
11,CCc1nnc(NC(=O)CSc2nnc(-c3ccccc3O)n2-c2ccc(C)cc2C)s1,inactive
12,COc1ccc(NC(=O)C2(C)Cc3c(-c4ccc5c(c4)OCO5)ccnc3O2)cn1 (stereo not drawn),inactive
13,CCOc1ccc(-n2nnnc2SCC(=O)c2ccccc2)cc1,inactive
14,Cc1cc(C)c2nc(SCC(=O)N3CC(=O)Nc4ccccc43)c(C#N)cc2c1,12.5 µM (active)
15,C=CCN1C(=O)c2ccc(C(=O)N(CC(C)C)c3c(N)n(CCCC)c(=O)[nH]c3=O)cc2C1=O,inactive
16,O=C(OCC12CC3CC(CC(C3)C1)C2)c1ccc(NCc2cc(O)ccc2O)cc1,inactive
17,Cc1ccc2c(c1)C=CC(C#N)N2C(=O)c1ccccc1 (stereo not drawn),inactive
18,O=c1[nH]c2ccccc2n2c(=S)[nH]nc12,inactive
19,CCOc1ccccc1C1CC(c2cccs2)=NN1S(C)(=O)=O (stereo not drawn),13 µM (active)
20,Cc1ccc2c(/C=C/c3c[nH]c4ccccc34)ccnc2c1C,3.26 µM (active)
21,COc1cc(C=C2CCCC(=Cc3ccc(OCC4CO4)c(OC)c3)C2=O)ccc1OCC1CO1 (stereo not drawn),inactive
22,Cn1cc(/C=C/c2ccc3ccccc3n2)c2ccccc21,20.6 µM (active)
23,CC(=O)c1cc(NC(=O)c2ccc(Cl)cc2)c(=O)oc1/C=C/N(C)C,11.2 µM (active)
24,CCOc1ccc(N/C=C/C(=O)c2cc(OC)c(OC)c(OC)c2)cc1,inactive
25,C(=C\c1c[nH]c2ccccc12)/c1nccc2ccccc12,14.6 µM (active)

row,SMILES,Potency
1,CCCN1C(=O)/C(=C\C=C2\N(CC)c3ccccc3C2(C)C)SC1=S,3.26 µM (active)
2,CCOc1cc(/C=C2\CCC/C(=C\c3cc(Cl)c(O)c(OCC)c3)C2=O)cc(Cl)c1O,12.5 µM (active)
3,CCCCn1c(N)c(N(CC(C)C)C(=O)Cc2ccc(S(=O)(=O)N3CCOCC3)s2)c(=O)[nH]c1=O,18.4 µM (active)
4,N#Cc1c(C(F)(F)F)cc(-c2cccs2)nc1SCC(=O)Nc1cccc(Cl)c1,inactive
5,CC1CC(=O)C2=C(C1)OC(N)=C(C#N)C2c1coc2ccccc2c1=O (stereo not drawn),23.1 µM (active)
6,C(=Cc1c[nH]c2ccccc12)c1nccc2ccccc12,18.4 µM (active)
7,Cc1c(C(=O)Nc2cccnc2)oc2ccc(Br)cc12,inactive
8,COc1ccc(S(=O)(=O)Nc2cccc3ccccc23)cc1,inactive
9,COc1ccccc1C1c2ccc3ccccc3c2Oc2ncn(CCN(C)C)c(=N)c21 (stereo not drawn),inactive
10,CC1(C)CCN2CCC(C)(C)c3c(O)ccc1c32,14 µM (active)
11,CCOC(=O)c1c(C)[nH]c(C(=O)N/N=C/c2cccc(OC)c2)c1C,inactive
12,O=C(Nc1nc2ccc(S(=O)(=O)N3CCCC3)cc2s1)C1CCCCC1,inactive
13,CCOC(=O)c1c(C)sc(-c2c(-c3ccccc3)[nH]c3[nH]c(=O)[nH]c(=O)c23)c1O,7.31 µM (active)
14,O=[N+]([O-])/C=C\c1ccc(N2CCCC2)c(F)c1,inactive
15,COc1ccc(-n2cc3c(-c4cccc(Br)c4)nnc(C)c3n2)cc1,inactive
16,COc1cccc(/C(O)=C/c2nc3ccc(C(=O)NCCc4ccc(Cl)cc4)cc3[nH]c2=O)c1,16.4 µM (active)
17,CC(/C=N/NC(=O)c1cc(-c2ccccc2)nc2ccccc12)=C\c1ccco1,inactive
18,O=C(c1ccccc1F)n1c2c(c3ccccc31)CCCC2,inactive
19,CCOC(=O)C(C)Oc1cccc2c(=O)n(CC(=O)NCc3ccco3)ccc12 (stereo not drawn),inactive
20,O=C(NCc1ccc2c(c1)OCO2)c1cc([N+](=O)[O-])ccc1N1CCOCC1,inactive
21,COc1ccc(-c2cc(C(=O)N/N=C/c3sccc3C)c3ccccc3n2)c(OC)c1,inactive
22,CN(NC(=O)c1ccccc1)c1nc2ccccc2nc1C(F)(F)F,inactive
23,Cc1ccccc1C1CC(c2cccs2)=NN1S(C)(=O)=O (stereo not drawn),inactive
24,CC(=O)Nc1sc(/C(C#N)=C/c2ccc(Cl)c(Cl)c2)nc1-c1ccc(C)cc1,5.8 µM (active)
25,CCCN1CCC(=NNc2ccc(S(=O)(=O)N3CCOCC3)cc2[N+](=O)[O-])CC1,inactive

row,SMILES,Potency
1,O=C(N/N=C/c1cccc2ccccc12)c1n[nH]c2c1CCCC2,inactive
2,O=C(/C=C/c1ccco1)NC(=S)Nc1ccc(N2CCCC2)cc1,inactive
3,CN1/C(=C/C=C(/C#N)C(N)=O)C(C)(C)c2ccccc21,inactive
4,Cc1c(C(=O)N/N=C/C(C)C)[nH]c2c([N+](=O)[O-])cccc12,inactive
5,c1ccc(Nc2nc(-c3ccccn3)cs2)cc1,inactive
6,COc1ccc2nc3sc(C(=O)Nc4cc(Cl)c(OC)cc4OC)cc3cc2c1,inactive
7,CCOc1ccc2nc(N3C(=O)/C(=C/c4ccc(Cl)cc4)NC3=S)sc2c1,11.6 µM (active)
8,Cc1ccc(/C=N/NC(=O)c2cc(C)oc2C)cc1,inactive
9,Cn1cc(/C=C2\SC(=S)N(NC(=O)c3cccc(Cl)c3)C2=O)c2ccccc21,3.66 µM (active)
10,Cc1c(NC(=O)c2csc3c2CCCC3)c(=O)n(-c2ccccc2)n1C,inactive
11,COc1cc(C(=O)Nc2nnc(Cc3ccccc3)s2)cc(OC)c1OC,inactive
12,CC[n+]1c(C=C2C=C(C)OC(C)=C2)sc2ccccc21,8.2 µM (active)
13,COc1cccc(/C(O)=C/c2nc3ccc(C(=O)NCCc4cccc(C)c4)cc3[nH]c2=O)c1,11.6 µM (active)
14,CCCC1=Nc2cc(C(=O)NCc3ccco3)ccc2Sc2ccccc21,inactive
15,Cc1cc(C(=O)N/N=C/c2ccc3c(c2)OCO3)c2ccccc2n1,inactive
16,COc1ccccc1N1C(=O)C(Cl)=C(Nc2ccccc2O)C1=O,16.4 µM (active)
17,COCCN1C(=O)/C(=C/c2ccc(N3CCCC3)cc2)SC1=S,4.61 µM (active)
18,COc1cc(/C=N/NC(=O)c2[nH]nc3c2CCc2ccccc2-3)ccc1O,inactive
19,COc1cc(-c2nc3ccc(C)cn3c2NCc2ccccc2)ccc1SC1CCCCC1,inactive
20,N#CC1=C(N)Oc2cc(N)ccc2C1c1ccccc1F (stereo not drawn),inactive
21,N#C/C(=C/c1cccs1)c1ccccn1,14 µM (active)
22,COc1ccc(O)c(C(=O)c2coc(=N)c(C(=O)Nc3ccc(SC(F)F)cc3)c2)c1,23.1 µM (active)
23,N#CC1CC(c2ccccc2)Nc2cc(Cl)ccc2N1 (stereo not drawn),inactive
